The list is not random: actives were taken first. Their share in the collection is about 27%.
CYP2C9 inhib – inhibitors of human CYP2C9 | P11712 | CYP2C9 Supersomes, luciferin-H conversion, luminescence | inhibition, % at 5 µM | 96,000 compounds, 20% hits;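 active = blocking of liver enzyme CYP2C9 beyond about 50% at 5 µM, limit read from the data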
CYP2C19 activ – increases human CYP2C19 enzyme activity. recombinant CYP2C19, luciferin-H EGE luminescence; stronger effect = higher value; 0 = fully inhibited enzyme, 1 = untreated enzyme. AID 1025. P33261. activation factor at 5 µM. 96,000 tested, under 10 active;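 active = activation factor of at least 2 at 5 µM in the primary screen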
Target sequence (P33261 whole entry, looked up): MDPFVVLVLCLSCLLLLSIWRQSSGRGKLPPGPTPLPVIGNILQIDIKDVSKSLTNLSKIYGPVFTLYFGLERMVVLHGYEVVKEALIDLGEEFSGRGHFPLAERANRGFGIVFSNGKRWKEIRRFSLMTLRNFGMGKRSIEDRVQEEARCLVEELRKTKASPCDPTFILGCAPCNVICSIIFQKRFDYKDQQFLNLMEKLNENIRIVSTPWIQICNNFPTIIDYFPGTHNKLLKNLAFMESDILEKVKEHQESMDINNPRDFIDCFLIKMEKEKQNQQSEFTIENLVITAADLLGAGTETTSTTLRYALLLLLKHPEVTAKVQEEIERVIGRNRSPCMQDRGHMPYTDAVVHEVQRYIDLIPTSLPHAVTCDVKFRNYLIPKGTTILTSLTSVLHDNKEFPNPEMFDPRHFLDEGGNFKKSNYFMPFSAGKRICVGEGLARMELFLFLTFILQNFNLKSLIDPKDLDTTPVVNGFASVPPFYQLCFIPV
CYP2C9 activ – increases human cytochrome P450 2C9 activity; P11712; recombinant CYP2C9, luciferin-H conversion, luminescence; stronger effect = higher value; factor 1 = untreated enzyme, 0 = blocked; activation factor at 5 µM; 96,000 compounds, 1.4% hits; AID 1024;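 active = activation factor of 2 or more for CYP2C9 at a 5 µM dose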
sEH inhibitor – blocks human soluble epoxide hydrolase activity | P34913 | recombinant human sEH enzymatic activity assay | inhibition, % at 2 µM | 91,000 compounds, 0.34% hits | AID 707; in the data active = inhibition above about 80%
CYP2C19 inh – human CYP2C19 inhibition; 96,000 compounds, 21% hits; P33261; inhibition, % at 5 µM; CYP2C19 Supersomes, luciferin-H EGE luminescence, 30 min;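 active = CYP2C19 inhibition above a set limit at 5 µM in the primary screen, cut at about 50% in these data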
sEH activator – soluble epoxide hydrolase (human) activation. P34913. purified human sEH enzymatic activity, activator screen. activation, % at 2 µM. 91,000 compounds, 0.04% hits. AID 717; in the data active = activation above about 37%
Large screens that a line does not name were inactive.

Cc1ccc(C(=O)Nc2ccc(Cl)cc2C(=O)c2ccccc2)cc1	none (no result: CYP2C9 inhib, CYP2C19 activ, CYP2C9 activ, CYP2C19 inh)
CCOC(=O)[C@@]1(C#N)[C@@H]2C=CC(C(N)=O)=CN2[C@@H](C(N)=O)[C@@H]1c1cccc(Cl)c1	CYP2C9 inhib 59
O=P(OCC(F)(F)C(F)F)(N1CCOCC1)N1CCOCC1	none
COc1ccc2nc(NC(=O)CCc3nc(C4=CCN(C)CC4)no3)sc2c1	CYP2C9 inhib 75.3 (no result: sEH inhibitor, sEH activator)
Cc1cccnc1-n1c(CN2C(=O)c3ccccc3C2=O)nc2ccccc2c1=O	none
Cc1ccsc1-c1nc(CSCC(=O)N2CCC3(CC2)OCCO3)c(C)o1	CYP2C19 inh 67
CC(=NCCO)c1c(O)n(C)c(=O)n(C)c1=O	none (no result: sEH inhibitor, sEH activator)
C=CP(=O)(O)c1ccccc1	none (no result: sEH inhibitor, sEH activator)
COc1cc(CN2C(=O)NC(=O)C3(Cc4cc(C)ccc4N(C)C3)C2=O)cc(OC)c1 (stereo not given)	none (no result: sEH inhibitor, sEH activator)
CCCC(=O)NC(Oc1ccccc1Cl)C(Cl)(Cl)Cl (stereo not given)	CYP2C9 inhib 59, CYP2C19 inh 80
CCOC(=O)c1c(C)n(CCOC)c2ccc(O)cc12	CYP2C19 inh 69
CCCCC1(CCCC)C(=O)NC(=Nc2cccc(C)c2)NC1=O	CYP2C9 inhib 60.3, CYP2C19 inh 61.1
COc1ccc(/C=C2/C(=O)NC(=O)N(C3CCCCC3)C2=O)cc1CSc1ccccn1	CYP2C19 inh 56.2
O=c1cccc2n1CC1CC2CN(Cc2cccc(Cl)c2Cl)C1 (stereo not given)	CYP2C19 inh 88.5 (no result: sEH inhibitor, sEH activator)
Cc1cc(C)nc(-n2c(C)nc3cc(Cl)ccc3c2=O)c1	CYP2C9 inhib 90
CCOP(=O)(OCC)C(C)(C)NC(=O)C(Cl)(Cl)Cl	none (no result: sEH inhibitor, sEH activator)
CCCC1=C(C(=O)OCC)C2(C(=O)Nc3ccc(C)cc32)C(C#N)=C(N)O1 (stereo not given)	CYP2C9 inhib 51, CYP2C19 inh 62
C=CCn1c(O)c(C=NCCCOc2ccc(CC)cc2)c(=O)[nH]c1=S	none (no result: CYP2C9 inhib, CYP2C19 activ, CYP2C9 activ, CYP2C19 inh)
Nc1ccccc1C(=O)OC1CSC1	none
O=C(CN1C(=O)CN=C(c2ccccc2)c2ccccc21)NCc1ccco1	none
COC(=O)CCCNC(=O)CN1CC(c2ccccc2)CC1=O (stereo not given)	none
CN1C(=O)NC(=O)C2(Cc3ccccc3N3CCOCC32)C1=O (stereo not given)	none
CC(NCc1ccc(Cl)c(Cl)c1)C(O)c1ccccc1 (stereo not given)	CYP2C19 inh 100
CN(C)C(=O)Oc1ccc(-c2nnco2)cc1	none (no result: sEH inhibitor, sEH activator)
CC(NCc1ccccc1Cl)C(O)c1ccccc1 (stereo not given)	CYP2C19 inh 96
CC(C)N1C(=O)CCC1C(=O)N1CCC2(CC1)OCCO2 (stereo not given)	none
CCOC(=O)N(CC)c1ccc(C(O)(C(=O)OCC)C(F)(F)F)cc1 (stereo not given)	CYP2C9 inhib 77, CYP2C19 inh 58 (no result: sEH inhibitor, sEH activator)
O=C1NC(=O)[C@]2(Cc3ccccc3N3CCN(c4ccccc4)CC32)C(=O)N1Cc1ccccc1 (stereo not given in full)	CYP2C9 inhib 91, CYP2C19 inh 71
CCCCc1nc2ccccc2c(=O)n1-c1ccccc1O	CYP2C19 inh 54.5
O=C(CNC(=O)OCc1ccccc1)Nc1ccc(Br)cc1C(=O)c1ccccc1	none
COC(=O)C1C2c3ccccc3OC1(C)N=c1s/c(=C/c3cnn(C)c3C)c(=O)n12 (stereo not given)	CYP2C9 inhib 68
COC(=O)C(C)Oc1cc(C)cc2oc(=O)c3c(c12)CCCC3 (stereo not given)	CYP2C9 inhib 92, CYP2C19 inh 55
Cc1[nH]c2ccccc2c1C1=CCNCC1	CYP2C9 inhib 74.4
O=P(NS(=O)(=O)c1ccc(Cl)cc1)(Oc1ccccc1)Oc1ccccc1	none (no result: CYP2C9 inhib, CYP2C19 activ, CYP2C9 activ, CYP2C19 inh)
Cc1cc(N2C(=O)C3CCCN3C2c2sccc2C)no1 (stereo not given)	none (no result: sEH inhibitor, sEH activator)
COc1ccccc1OCCCn1cc(C(=O)c2ccco2)c2ccccc21	CYP2C9 inhib 96, CYP2C19 inh 98
Cc1ccc(C2=NCC(=O)N(CC(=O)N3CCCCC3)c3sc(C)c(C)c32)cc1	none
COc1ccccc1N(CC(=O)NC1CCCCC1)C(=O)c1cnn(C(C)C)c1	none (no result: CYP2C9 inhib, CYP2C19 activ, CYP2C9 activ, CYP2C19 inh)
O=P(NS(=O)(=O)c1ccccc1)(Oc1ccccc1)Oc1ccccc1	CYP2C9 inhib 65.1
CSc1nnc(C2CCNCC2)n1C	none
Cc1sc2ncn(CC(=O)N3CCC4(CC3)OCCO4)c(=O)c2c1C	none (no result: sEH inhibitor, sEH activator)
CC(O)(CS(=O)(=O)c1cccc(C(F)(F)F)c1)C(=O)Nc1ccc(C(F)(F)F)cc1 (stereo not given)	CYP2C19 inh 83
COc1cc(C2NCc3ccccc3-n3cccc32)ccc1O (stereo not given)	CYP2C9 inhib 66, CYP2C19 inh 73
CCOc1ccccc1N1C(=O)NC(=O)C(CCc2ccncc2)(CCc2ccncc2)C1=O	none (no result: CYP2C9 inhib, CYP2C19 activ, CYP2C9 activ, CYP2C19 inh)
O=c1cccc2n1CC1CC2CN(Cc2c(F)cccc2Cl)C1 (stereo not given)	CYP2C9 inhib 55.1, CYP2C19 inh 98.7 (no result: sEH inhibitor, sEH activator)
O=C1NC(=O)[C@]2(Cc3ccccc3N3CCN(c4ccccc4)CC32)C(=O)N1c1ccccc1 (stereo not given in full)	CYP2C9 inhib 91, CYP2C19 inh 63
O=C(Cn1c(=O)c(C(F)(F)F)nc2ccccc21)N1CCC2(CC1)OCCO2	none (no result: sEH inhibitor, sEH activator)
CCc1nc2ccccc2c(=O)n1-c1ccc2ccccc2c1	CYP2C19 inh 93.4
CCOC(=O)c1nc2ccccc2c(=O)n1-c1ccc(C)cc1	CYP2C9 inhib 55.0
Cc1cc(OCC(=O)OC(C)C)c2c3c(c(=O)oc2c1)CCCC3	none (no result: sEH inhibitor, sEH activator)
Cc1ccc(S(=O)(=O)NP(=O)(Oc2ccccc2)Oc2ccccc2)cc1	CYP2C9 inhib 78.5
O=P(O)(O)COc1ccccc1O	none
CC[N+](CC)(CC)CCCOC(=O)C(O)(c1ccccc1)C1CCCCC1 (stereo not given)	none
CCCC1COC(Cn2cncn2)(c2ccc(Cl)cc2Cl)O1 (stereo not given)	CYP2C9 inhib 77, CYP2C19 inh 93
CCOC(=O)C(O)(c1ccc(N(CC)S(=O)(=O)c2ccccc2)cc1)C(F)(F)F (stereo not given)	CYP2C9 inhib 74, CYP2C19 inh 61
CCC1(c2ccccc2)C(=O)N(COC)C(=O)N(COC)C1=O	CYP2C19 inh 79
C[C@H]1CCCC(=O)CCC/C=C/c2cc(O)cc(O)c2C(=O)O1	CYP2C9 inhib 90, CYP2C19 inh 88
CCOC(=O)Cn1cc([N+](=O)[O-])nc1[N+](=O)[O-]	none
CN(C)c1nc(OCCNC(=O)COc2ccc(Cl)cc2Cl)nc(N2CCCCC2)n1	none (no result: CYP2C9 inhib, CYP2C19 activ, CYP2C9 activ, CYP2C19 inh)
COc1ccccc1N1C(=O)NC(=O)C(CCc2ccncc2)(CCc2ccncc2)C1=O	CYP2C9 inhib 69.3, CYP2C19 inh 90.6
O=C(O)C1CN2CCC1CC2 (stereo not given)	none
Cc1ccc(N)c(C(=O)c2ccccc2)c1	CYP2C19 inh 85
CC(=O)c1ccc(OC(NC(=O)c2ccco2)C(Cl)(Cl)Cl)cc1 (stereo not given)	none
O=C(c1ccccc1)c1cn(CC(=O)N2CCOCC2)c2ccccc12	CYP2C9 inhib 53.1
COc1ccc(Cn2c(N)c(C(=O)NCc3ccco3)c3nc4ccccc4nc32)cc1	CYP2C9 inhib 84.5, CYP2C19 inh 58.8
CC1(C)NCCN2C(=O)CSC21 (stereo not given)	none

Assay outcomes: PubChem BioAssay, several laboratories
